Screening results as filed in PubChem.
A selection: hits, their analogues and other compounds. The true share with any hit is near 2.5%.
VACV mCherry inh: qHTS for Stage-Specific Inhibitors of Vaccinia Orthopoxvirus: mCherry Reporter Primary qHTS; 0.63% of 310,000 active; Potency, µM (top dose mostly 36.5 µM), usual class: inhibitors; AID 720579, 2013; Vaccinia virus mCherry reporter infection, fluorescence; calls by dose curve; tested in A549 cells; also: nearly all actives have a fitted effect of over 35% in size
LASV entry inh: qHTS for Inhibitors of binding or entry into cells for Lassa Virus; AID 540256, 2011; 1.2% of 300,000 active; Lassa virus pseudotype entry inhibition, cell reporter; Potency, µM (series often up to 37.9 µM), actives largely listed as inhibitors; calls by dose curve; tested in HEK293 cells; also: nearly all actives have a fitted effect of over 50% in size
VACV Venus inh: qHTS for Stage-Specific Inhibitors of Vaccinia Orthopoxvirus: Venus Reporter Primary qHTS. 0.46% of 330,000 active. AID 720580, 2013. Potency, µM (doses to about 36.5 µM), actives largely listed as inhibitors. Vaccinia virus Venus reporter expression, fluorescence; calls by dose curve; tested in A549 cells; also: nearly all actives have a fitted effect of over 30% in size
Marburg entry inh: qHTS for inhibitors of binding or entry into cells for Marburg Virus. 1.8% of 300,000 active. Potency, µM (top dose mostly 37.8 µM), usual class: inhibitors. Marburg virus pseudotyped entry inhibition, cell reporter; calls by dose curve; tested in HEK293 cells
A number is an active result; ! = a repeat was not active; [ ] = dose if it differs, or a comment.

What do the screens show for `CN1CCN(C2=Nc3ccccc3Sc3ccc(Cl)cc32)CC1`?
VACV mCherry inh: inactive; VACV Venus inh: inactive

How did C=C1[C@@H](O)[C@H](CC(C)C)N(Cc2ccccc2Br)S1(=O)=O do in these assays?
VACV mCherry inh: inconclusive; VACV Venus inh: 10µM

How did COc1ccc(/C=C/C(=O)C(C)(C)C)cc1OC do in these assays?
VACV mCherry inh: inactive; VACV Venus inh: inactive

Results for Oc1ccc(O)cc1 ?
VACV mCherry inh: inactive; LASV entry inh: inconclusive; VACV Venus inh: inactive; Marburg entry inh: 7.94µM!

What do the screens show for `COCc1c(C(=O)NC2CCCCCC2)cnn1-c1nccc(-c2cc(C)sc2C)n1`?
VACV mCherry inh: inactive; VACV Venus inh: inactive

What do the screens show for `Cc1cc(CNC(=O)c2cnn(-c3nccc(-c4cc(C)sc4C)n3)c2C2CC2)on1`?
VACV mCherry inh: inactive; VACV Venus inh: inactive

How did COc1ccccc1-c1ccnc(-n2ncc(C(=O)NCc3cccnc3)c2C)n1 do in these assays?
VACV mCherry inh: inactive; VACV Venus inh: inconclusive

Results for COc1cc(/C=N/O)ccc1OCc1ccccc1Cl ?
VACV mCherry inh: inactive; LASV entry inh: inconclusive; VACV Venus inh: inactive; Marburg entry inh: inconclusive

What do the screens show for `COC(=O)C1(C(=O)OC)Cc2conc2[C@@H]1c1ccccc1`?
Marburg entry inh: inactive

Results for O=C(CCCSc1ccccc1)Nc1ccc(Cl)c(S(=O)(=O)N2CCOCC2)c1 ?
VACV mCherry inh: inconclusive; LASV entry inh: inconclusive; VACV Venus inh: inactive; Marburg entry inh: inconclusive

What do the screens show for `CCN(CC)S(=O)(=O)c1ccc(N2CCCCC2)c(C(=O)Nc2ccccc2N2CCOCC2)c1`?
VACV mCherry inh: inactive; LASV entry inh: 10µM; VACV Venus inh: inactive; Marburg entry inh: 5.6µM

How did C=C(/C=C/c1ccc(N(C)C)cc1)c1nc2ccccc2s1 do in these assays?
VACV mCherry inh: inactive; VACV Venus inh: inactive

Results for CCCCCC(=O)Nc1cccc(C2=NOC3(C2)C[C@@H](C(N)=O)N(C(=O)CC(c2ccccc2)c2ccccc2)C3)c1 (stereo partly drawn) ?
VACV mCherry inh: inactive; VACV Venus inh: 12.6µM

What do the screens show for `CC(C)C[C@@H](COCc1ccc(F)cc1)N1CCN(C(=O)c2cccc(C(F)(F)F)c2)CCC1=O`?
VACV mCherry inh: inactive; VACV Venus inh: inactive

Results for CCOC(=O)c1c(NC(=O)CSc2nc3ccc(C)cc3[nH]2)sc2c1CC(C)(C)NC2(C)C ?
VACV mCherry inh: inactive; LASV entry inh: 10µM; VACV Venus inh: inconclusive; Marburg entry inh: inconclusive

How did COc1cc(OC)cc(-c2nnc(NC(=O)CCS(=O)(=O)c3ccc(F)cc3)o2)c1 do in these assays?
VACV mCherry inh: 5.6µM; LASV entry inh: inactive; VACV Venus inh: 7.9µM; Marburg entry inh: inconclusive

What do the screens show for `CCCCCC1=CC2=C(C(=O)OC)C(c3ccccc3)NC(=O)N2CC1` (stereo not drawn)?
Marburg entry inh: inactive

What do the screens show for `COc1ccc(C(=O)NCC2Cc3cc(C)cc(-c4nc5ccccc5s4)c3O2)c(OC)c1OC` (stereo not drawn)?
VACV mCherry inh: inactive; VACV Venus inh: inactive

What do the screens show for `O=C(CCN1CCN(C(c2ccccc2)c2ccccc2)CC1)N/N=C/c1ccc(O)cc1O`?
VACV mCherry inh: 20µM; LASV entry inh: inconclusive; VACV Venus inh: inconclusive; Marburg entry inh: inconclusive

How did COc1cc(/C=C(/C(=O)c2cccs2)c2nc3ccccc3[nH]2)ccc1O do in these assays?
LASV entry inh: inconclusive; Marburg entry inh: 4.11µM

Results for Cc1[nH]n(-c2nc(-c3ccc(Cl)cc3)cs2)c(=O)c1N=Nc1ccc(O)cc1 ?
VACV mCherry inh: inactive; LASV entry inh: 11µM; VACV Venus inh: inactive; Marburg entry inh: inconclusive

How did O=C(Nc1nnc(-c2ccco2)o1)c1ccc2ccccc2c1 do in these assays?
VACV mCherry inh: inactive; LASV entry inh: inconclusive; VACV Venus inh: inactive; Marburg entry inh: 14µM

Results for CCN(CC)c1ccc(/C=N/NC(=O)Cc2cccs2)c(O)c1 ?
VACV mCherry inh: 6.31µM; LASV entry inh: 3.16µM; VACV Venus inh: inconclusive; Marburg entry inh: 16.4µM

How did COc1cc(CC(=O)N2CCc3ccccc32)cc(OC)c1OC do in these assays?
VACV mCherry inh: inconclusive; LASV entry inh: inactive; VACV Venus inh: inactive; Marburg entry inh: inactive

How did O=Cc1cc2ccccc2nc1SCc1ccc(Cl)cc1 do in these assays?
VACV mCherry inh: inconclusive; LASV entry inh: 10µM; VACV Venus inh: inactive; Marburg entry inh: inconclusive

Results for COCC=CC1=CC2=CC(=O)C(C)(OC(=O)c3cnc4ccccc4n3)C(=O)C2=CN1Cc1ccccc1 (stereo not drawn) ?
Marburg entry inh: inactive

How did COc1ccccc1N(C)S(=O)(=O)c1ccc(C(=O)NCCc2ccc(F)cc2)cc1 do in these assays?
VACV mCherry inh: inactive; LASV entry inh: inconclusive; VACV Venus inh: inactive; Marburg entry inh: inactive

How did CCC1CSC(Nc2ccc(C(=O)/C=C/c3ccc(OC)c(OC)c3)cc2)=N1 (stereo not drawn) do in these assays?
VACV mCherry inh: 11.2µM; LASV entry inh: 23.1µM; VACV Venus inh: inconclusive; Marburg entry inh: inconclusive

Results for CCN(CC)S(=O)(=O)c1ccc(N2CCOCC2)c(NC(=O)c2cccc3ccccc23)c1 ?
VACV mCherry inh: inactive; LASV entry inh: inconclusive; VACV Venus inh: inactive; Marburg entry inh: inactive

Results for O=C(/C=C\Nc1ccc2c(c1)OCO2)c1ccccn1 ?
VACV mCherry inh: inactive; LASV entry inh: 0.45µM; VACV Venus inh: inactive; Marburg entry inh: inconclusive

How did Cc1cccc(C(=O)NC2CC3CCCC(C2)N3Cc2ccccc2)c1 (stereo not drawn) do in these assays?
VACV mCherry inh: inactive; LASV entry inh: inactive; VACV Venus inh: inactive; Marburg entry inh: 3.2µM

Results for O=c1c2ccccc2nnn1CSc1nnc(-c2cccs2)n1Cc1ccccc1 ?
LASV entry inh: inconclusive; Marburg entry inh: 0.82µM

What do the screens show for `COc1cc2c(NC3CCN(C(C)C)CC3)nc(N3CCCN(C)CC3)nc2cc1OCCOCCN1CCCC1`?
VACV mCherry inh: inconclusive; VACV Venus inh: 3.55µM

Results for COc1ccccc1CNCc1cccc(Oc2ccccc2)c1 ?
VACV mCherry inh: inactive; LASV entry inh: inactive; VACV Venus inh: inactive; Marburg entry inh: 11.2µM

Results for CC(=O)C1=CN(CCc2c[nH]c3ccccc23)C(=O)NC1c1ccccc1 (stereo not drawn) ?
Marburg entry inh: inactive

Results for CN(Cc1cnc2ccccn12)C(=O)c1cc(NC(=O)c2ccccc2)cc2ncn(C3CCCC3)c12 ?
VACV mCherry inh: inactive; VACV Venus inh: inactive

How did CC(C)CON=C1C[C@@H](O)[C@@H](O)[C@@H]2[C@H]3C(=O)N(c4ccc(F)cc4F)C(=O)[C@@H]3CC[C@H]12 do in these assays?
Marburg entry inh: inactive

What do the screens show for `Cc1cccc(N2CCN(C(=O)CCNS(=O)(=O)c3ccc4c(c3)CCC(=O)N4)CC2)c1C`?
LASV entry inh: 6.51µM; Marburg entry inh: inconclusive
